This is an account of results in PubChem BioAssay (NCI).

In this experiment the test system is MDA-MB-468 breast. The experiment can be described thus: NCI-60 one-dose screen, 48 h (100 = growth as untreated, 0 = no growth, -100 = all killed). Conditions: 10 µM unless noted.

Molecules are shown by their SMILES. The panel holds about 83,000 compounds, 20% with a hit somewhere; the sample as a whole holds those more often.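 Plates (96-well) were seeded with cells, treated with compound at one concentration, and incubated for 48 hours before percent growth was determined.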 Unmarked numbers belong to inactive results. Activity calls are given as the source filed them. Rule for the calls: active = growth percent below 10; inactive = the rest.

With `Nc1c(C(=O)Nc2cccc3ccccc23)sc2nc3c(cc12)C(=O)CCC3`, the growth is 50%. Regarding `Cc1ccc(-n2nc3c(c(C#N)c2=O)CC(c2ccccc2[N+](=O)[O-])C([N+](=O)[O-])=C3O)cc1` (centres undefined), the growth was 94%. Take `CCNC(=O)Oc1ccc(/C(=C(/C)Cc2ccc(OC)cc2)c2ccc(OCCN(CC)CC)cc2)cc1`: the growth is 46.6%. For the compound `COc1ccc(-c2onc(N)c2-c2cc(OC)c3c(c2)OCO3)cc1`, the growth was -29.2% (active). As to `CC(C)(C)c1nn(-c2ccccc2)c2c1CC1(CN2Cc2ccc(Cl)cc2)C(=O)c2ccccc2C1=O`, the growth is 88.1%.

For `CN1CCN(CCCOc2ccc3nc(Nc4ccc(F)c(F)c4)ccc3c2)CC1`, the growth was 9.52% (active). For `O=C(CCn1c[n+](CC(=O)c2ccc(F)cc2)c2ccccc21)Nc1cccc2cccnc12`, the growth was -15.5% (active). Consider `Cc1ccc(-c2cn(C/C=C3\C=CN(S(=O)(=O)c4ccccc4)CC3)nn2)cc1`, for which the growth is 86.8%.

For `COc1ccc(C2CC(=O)c3c(O)cc(OC4OC(COC5OC(C)C(O)C(O)C5O)C(O)C(O)C4O)cc3O2)cc1O` (centres undefined), the growth was 96.9%.

For `Oc1c(C(c2ccc(F)cc2)N2CCCCC2)ccc2cncnc12` (centres undefined), the growth is -2.7% (active). For `O=c1nc2sc3nc4ccccc4cc3cc-2s1`, the growth was 124%.

On to `Cc1ccc(N2C(=O)c3cccc4c(N)c(S(=O)(=O)O)cc(c34)C2=O)cc1`, for which the growth was 113%.

For the compound `N#Cc1cccc(NC(=O)c2oc3ccccc3c2-c2cnn(-c3ccccc3)c2)c1`, the growth was 66.6% [50 µM]. Regarding `O=C(Nc1ncc(Cc2ccccc2)s1)c1sc2ccccc2c1Cl`, the growth is 7.07% (active).
